The record followed here is PubChem BioAssay AID1446 (The Scripps Research Institute Molecular Screening Center, 2008).

About 2,400 (1.1%) of roughly 220,000 compounds were called active.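 Rule for the calls: active = inhibition above the campaign mean plus 3 SD over all tested compounds (cut at about 24% in these data); inactive = the rest.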 For the sample, actives were picked, then their nearest neighbours and some compounds at random.

The nature of this assay: reduced viability of JAK2V617F-dependent Ba/F3 cells, primary screen, JAK2V617F inhibitor project, cell-based, Ba/F3 EpoR-JAK2V617F, luminescence (AID 1446).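 Note: cytokine-independent growth of Ba/F3 cells driven by EpoR plus mutant JAK2; 0% = DMSO-treated cells and 100% = JAK inhibitor I control.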 Conditions: ATP luminescence, at 5.6 µM, active compounds read high.
As to `CCOC(=O)C1CCN(C(=O)/C=C/c2cc(OC)c(OC)c(OC)c2)CC1`, the inhibition is -2.65% (inactive).

In the case of `CCCCCCc1cc2cc(-c3nnc(-c4cccc(OC)c4)o3)c(=O)oc2cc1O`, the inhibition was -1.07% (inactive).

`COC(=O)CNC(=O)c1ccccc1F`: the inhibition is -2.64% (inactive).

Consider `CN(C(=O)CSc1nnc(-c2n[nH]c3ccccc23)o1)c1ccccc1`, for which the inhibition was 2.55% (inactive).

For `CCCC(NC(=O)c1ccco1)c1nc2ccccc2[nH]1` (stereo unspecified), the inhibition was 4.01% (inactive).

On to `O=C(NC(=O)c1ccccc1N1CCCCC1)Nc1ccc(Br)cc1`, for which the inhibition is 0.79% (inactive).

As for `COc1ccc(NC(=O)CN2C(=O)CSC2=O)cc1`, the inhibition is -1.19% (inactive).

Take `Cc1ccc(OCC(=O)N/N=C/c2ccncc2)cc1`: the inhibition is -1.35% (inactive).

For the molecule `CC(=O)c1cnc(-c2ccccc2)s1`, the inhibition is -0.87% (inactive).

As for `COc1ccc(Nc2cc(=O)n(-c3ccccc3)c3c2c(=O)n(C)c(=O)n3C)cc1`, the inhibition is 0.16% (inactive).

With `COc1ccc(C(=O)Nc2ccc(N3CCC(C)CC3)cc2)cc1Br`, the inhibition is 1.71% (inactive).

With `O=C(NC(Nc1nc2ccc([N+](=O)[O-])cc2s1)(C(F)(F)F)C(F)(F)F)c1ccccc1`, the inhibition was 70.1% (active).

For the molecule `COc1cc(/C=C2/C(=O)ON=C2C)ccc1OCc1cccc(F)c1`, the inhibition was 67.1% (active).

Turning to `O=C(Cn1nc(CNc2ccc(Cl)cc2)[n+]2c1CCCCC2)c1ccc(Cl)cc1`, the inhibition is 1.65% (inactive).

With `COc1ccccc1N=Cc1c(O)c2ccccc2oc1=O`, the inhibition was 5.52% (inactive).

With `COC(=O)Cn1c(O)c(N=NC(=O)OC)c2ccccc21`, the inhibition is -2.09% (inactive).

With `COc1cc(OC)cc(C(=O)N[C@H](C(=O)Nc2nc3ccccc3[nH]2)C(C)C)c1`, the inhibition is 76.2% (active).

For the molecule `Cc1ccc(C2CC(=O)NC(SCC(=O)OCc3ccccc3)=C2C#N)o1` (stereo unspecified), the inhibition is 1.77% (inactive).

Take `Nc1ccc2nn(-c3ccc(Cl)cc3)nc2c1`: the inhibition is -0.91% (inactive).

With `CCOC(=O)C(Sc1ncc(C#N)c(N)n1)C(C)C` (stereo unspecified), the inhibition is -2.24% (inactive).

Consider `O=C(/C=C/c1ccc(OCc2c(F)cccc2Cl)cc1)N1CCOCC1`, for which the inhibition is 64.4% (active).

Regarding `O=C(Nc1ccc2c(c1)OCCO2)c1cnccn1`, the inhibition was 0.76% (inactive).

`COC(=O)c1cc2c(ccn2C)n1C`: the inhibition is -1.58% (inactive).

In the case of `COC(=O)COc1cccc2c(=O)n(CC(=O)NCc3ccccc3)ccc12`, the inhibition is 58.8% (active).

On to `COc1ccccc1N1CCN(Cc2ccc(OC)c3ccccc23)CC1`, for which the inhibition was 26.8% (active).

Regarding `CCN1CCN(CCNC(=O)c2ccc(/C=C3/Sc4ccccc4N(Cc4cccc(C)c4)C3=O)cc2)CC1`, the inhibition was 4.4% (inactive).

On to `CCN(CC)C(=O)Oc1ccc(Br)cc1C(=O)Nc1ccc(F)c(Cl)c1`, for which the inhibition is -0.45% (inactive).

With `COC(=O)N/N=C/c1cn(CCCOc2ccc(C)cc2)c2ccccc12`, the inhibition was -1.96% (inactive).

As for `CSCCC(NS(=O)(=O)c1ccc2c(c1)oc(=O)n2C)C(=O)NCc1ccccc1` (stereo unspecified), the inhibition is -3.72% (inactive).

Turning to `COc1cc(OC)c(OC)cc1/C=N/Nc1ncnc2c1[nH]c1ccc(C)cc12`, the inhibition was -4.25% (inactive).

Consider `Cc1ccc(CN(C)CC(=O)Nc2cccc([N+](=O)[O-])c2)o1`, for which the inhibition is -2.99% (inactive).

`Cc1ccc(S(=O)(=O)Nc2ccc3ncccc3c2)cc1`: the inhibition is 32.3% (active).

Consider `Clc1ccc(C[n+]2cc(-c3ccccc3)n3c2CCC3)cc1`, for which the inhibition was 70.5% (active).

For the molecule `Cc1nc(Cl)c(C#N)c2c1CCCC2`, the inhibition was -4.53% (inactive).

As for `C[C@@H]1C[C@@H]2O[C@H]2/C=C\C=C\C(=O)Cc2c(Cl)c(O)cc(O)c2C(=O)O1`, the inhibition was 96.8% (active).

Take `C/C(=N\NC(N)=S)c1cccnc1`: the inhibition is -4.73% (inactive).

Take `COc1ccc(C(=O)CSc2nnc(NC(=O)C3CC(=O)N(c4cccc(OC)c4)C3)s2)cc1` (stereo unspecified): the inhibition is 0.22% (inactive).

For the molecule `Cc1c(CCC(=O)O)c(=O)oc2cc3occ(-c4ccccc4)c3cc12`, the inhibition is 2.82% (inactive).

As to `CC1=NNC(=O)C1CCC(=O)N/N=C(\C)c1ccc(Cl)cc1` (stereo unspecified), the inhibition was -7.29% (inactive).

In the case of `O=C(NNC(=O)c1ccccc1[N+](=O)[O-])Nc1ccccc1C(F)(F)F`, the inhibition was -0.76% (inactive).

In the case of `CCC1CCCCN1CCCNC(=O)c1cc2c(Cl)nc3ccccc3c2s1` (stereo unspecified), the inhibition is 58.8% (active).

As for `Cc1noc(C)c1C(=O)OCC(=O)/C=C1\N(C)c2ccccc2C1(C)C`, the inhibition is 1.84% (inactive).

Consider `Cc1ccc(Cl)cc1N1CCN(C(=O)c2cccc3c(=O)c(C)c(-c4ccccc4)oc23)CC1`, for which the inhibition is -6.79% (inactive).

In the case of `COC(=O)Cc1ccc(N(Cc2ccccc2F)S(=O)(=O)c2ccc(Br)cc2)cc1`, the inhibition was -1.26% (inactive).

Regarding `CCC(=O)N1CCCc2ccccc21`, the inhibition was -4.91% (inactive).

`CCOc1cccc(-c2nnc3sc(COc4ccc(OC)cc4)nn23)c1`: the inhibition was -2.87% (inactive).

For `Cc1cc(C)c(NC(=S)N2CCCC2C(=O)O)c(C)c1` (stereo unspecified), the inhibition was -0.43% (inactive).

For the molecule `CC[n+]1c(C)n(-c2ccccc2)c2ccc(NC(C)=O)cc21`, the inhibition is 70.6% (active).

In the case of `O=C(Cc1ccc2c(c1)CCCC2)Nc1ccccc1Cl`, the inhibition was 3.77% (inactive).

Take `O=C1CC(c2c(F)cccc2Cl)C(n2cncn2)C(O)=C1C1NCCc2ccccc21` (stereo unspecified): the inhibition was -3.23% (inactive).

Take `Cc1ccc(S(=O)(=O)NC(=O)N2CCCC(C)(C)C2)cc1`: the inhibition was -3.44% (inactive).

For `Cc1onc(-c2ccc(Cl)cc2)c1-c1ccnn1S(=O)(=O)c1ccc(Cl)cc1`, the inhibition is -1.9% (inactive).

For `C/C(=N\NC(=O)OC(C)(C)C)c1ccc[nH]1`, the inhibition was 1.03% (inactive).

Turning to `CCCC1=Nc2cc(C(=O)NCc3ccco3)ccc2Sc2ccccc21`, the inhibition is 81.1% (active).

`COc1cccc(OC)c1C(=O)Nc1ccc(N2CCCCC2)cc1`: the inhibition is -0.78% (inactive).

For `Oc1ccc(/C=N/Nc2ccc(C(F)(F)F)cn2)cc1O`, the inhibition is 72% (active).

Consider `COc1ccc(C(=O)NN(C)c2nc(-c3ccccc3)cc(C)c2S(C)(=O)=O)cc1`, for which the inhibition is 2.15% (inactive).

Take `CCOP(=O)(OCC)C(Nc1cccc(C)c1)c1ccc(F)cc1` (stereo unspecified): the inhibition is -3.26% (inactive).

Consider `Cc1ccc(NC(=O)CN(C)CC(=O)Nc2cccc(F)c2)cc1[N+](=O)[O-]`, for which the inhibition is 32.7% (active).

As for `O=C(c1cn(-c2ccccc2)nc1-c1cc2ccccc2oc1=O)N1CCOCC1`, the inhibition is -0.6% (inactive).

Regarding `O=S1(=O)CCC(NC(=S)SCc2ccccc2Br)C1` (stereo unspecified), the inhibition is -4.11% (inactive).

For the molecule `COc1ccc(C2c3ccc(O)cc3Oc3ncn(CCCO)c(=N)c32)cc1OC` (stereo unspecified), the inhibition was -1.6% (inactive).

Regarding `COC(=O)COc1cccc2c(=O)n(CC(=O)NCCc3ccc(OC)c(OC)c3)ccc12`, the inhibition was -2.26% (inactive).

Turning to `Cn1c(CCN2CCCCCC2)nc2cc(NC(=O)Nc3ccccc3)ccc21`, the inhibition was 77.4% (active).

On to `COc1ccc(CCNS(=O)(=O)c2ccc(C(=O)NCc3ccco3)cc2)cc1OC`, for which the inhibition was -0.49% (inactive).

For the molecule `Cn1cc(/C=C/c2nc3ccccc3c(=O)n2-c2cccc([N+](=O)[O-])c2)c2ccccc21`, the inhibition is 0.27% (inactive).

With `COc1ccccc1C1C2=C(COC2=O)Nc2cc3c(cc21)OCO3` (stereo unspecified), the inhibition is 85.5% (active).

As for `CCCc1nc2ccccc2c(=O)n1NC(=O)c1c(O)c2ccccc2[nH]c1=O`, the inhibition is 6.3% (inactive).

For the molecule `COc1ccc(C(=O)CN(C(=O)c2ccc(Cl)cc2)N2C(=O)c3ccccc3C2=O)cc1`, the inhibition is 0% (inactive).

With `Nc1nc(NC(=O)/C=C/c2ccc(F)cc2)nn1-c1ccccc1`, the inhibition was 1.73% (inactive).

For the molecule `CC1(C)CC(N2CCN(C(c3ccccc3)c3ccccc3)CC2)=CC(=[N+]2CCCCC2)C1`, the inhibition was 98.8% (active).

As for `Cc1ccc2c(c1)C1CN(C)CCC1N2S(=O)(=O)c1ccc(Oc2ccc([N+](=O)[O-])cc2)cc1` (stereo unspecified), the inhibition was -5.1% (inactive).

For the molecule `CCCCNc1nc2c(c(=O)n(C)c(=O)n2C)n1Cc1cccc(OC)c1`, the inhibition was 52.4% (active).

Consider `Cc1ccc(NC(=S)N(CCN2CCCCC2)Cc2ccco2)cc1C`, for which the inhibition is -2.95% (inactive).

Turning to `O=C(CN1CCN(S(=O)(=O)c2ccc(Br)cc2)CC1)Nc1ccccc1C(=O)c1ccccc1`, the inhibition is -3.02% (inactive).

Turning to `CC(C)CCN1CCN(C/C=C/c2ccco2)CC1CCO` (stereo unspecified), the inhibition is -3.77% (inactive).

On to `CCCCCCNC(=O)CSc1nccn1Cc1ccccc1`, for which the inhibition is -2.6% (inactive).

As for `CCC1(C(=O)c2ccccc2)C(c2cccc([N+](=O)[O-])c2)C1(C(=O)OC)C(=O)OC` (stereo unspecified), the inhibition was -2.96% (inactive).

Take `CC1=C/C(=N\S(=O)(=O)c2ccccc2)C(C(C)C)=CC1=O`: the inhibition is -3.55% (inactive).

Consider `CCN(CC)C(=O)CN(c1cccc([N+](=O)[O-])c1)S(=O)(=O)c1ccccc1`, for which the inhibition is 0.82% (inactive).

For `Cc1cc2ccccn2c1C(=O)c1cccc(S(=O)(=O)N2CCOCC2)c1`, the inhibition was -0.04% (inactive).

Turning to `COc1cc(OC)nc(S(C)(=O)=O)n1`, the inhibition was -3.65% (inactive).

Take `CN(C)CCNC(=O)/C(=C/c1cccc([N+](=O)[O-])c1)NC(=O)c1ccccc1`: the inhibition was 3.86% (inactive).

Regarding `COc1ccc2c(Cl)c(C(=O)NCc3ccco3)sc2c1`, the inhibition was -3.38% (inactive).

Turning to `CC(C)(C)c1cc(P(=O)(c2ccccc2)c2ccccc2)ccc1O`, the inhibition was -0.07% (inactive).

In the case of `CSc1nnc(-c2ccc(C(F)(F)F)cn2)o1`, the inhibition was -4.69% (inactive).

`Cc1cc(NCc2cccnc2)no1`: the inhibition is -7.11% (inactive).

On to `CC1C(=O)NC(=O)C1c1ccccc1` (stereo unspecified), for which the inhibition was -4.47% (inactive).

Consider `O=C(O)/C=C/c1ccc2c(c1)OCCO2`, for which the inhibition was 0.26% (inactive).

For `CC(C)[C@@H]1NC(=O)c2cc([N+](=O)[O-])cc(I)c2NCCC[C@@H](C(=O)NC(CC(=O)O)C(N)=O)NC(=O)[C@H](CO)NC1=O` (stereo partly specified), the inhibition is 1.14% (inactive).

On to `O=C(CCCn1c(=O)c2sccc2n(CC(=O)NCC2CCCO2)c1=O)NCc1ccco1` (stereo unspecified), for which the inhibition was -0.32% (inactive).

`N#CC1(C#N)C(C(=O)C23CC4CC(CC(C4)C2)C3)C12CCOCC2` (stereo unspecified): the inhibition was -2.53% (inactive).

In the case of `Nc1ccc(Oc2ccc(Cl)cc2)cc1`, the inhibition was 7.34% (inactive).

Take `Cc1ccc(C2=NN(C)c3nc4ccccc4n3C2)cc1`: the inhibition was 56.8% (active).

Consider `CC(=O)Nc1ccc(S(=O)(=O)Oc2ccc(/C=N/N=C3/NC(=O)C(CC(=O)O)S3)cc2)cc1` (stereo unspecified), for which the inhibition is 1.79% (inactive).

With `CC(C)(CCl)C(=O)Nc1ccc(Sc2ccc(F)cc2)cc1`, the inhibition is -2.48% (inactive).

As a reminder, the inhibition is the relative decrease from the control value, in per cent.
